High-throughput results from PubChem.
This is a sample that favours compounds with a hit; in the whole collection about 6.7% have one here.
KB-3-1 cytotox: qHTS assay for MDR1-selective chemotherapeutics: Primary screen using the parental adenocarcinoma cell KB-3-1; 400,000 tested, 1.4% active; AID 1347075, 2019; Potency, µM (series often up to 46.1 µM), hits mostly cytotoxic; KB-3-1 viability, CellTiter-Glo ATP luminescence, 72 h; also: % is scaled to controls: 0 for no effect and ±100 for the full control effect; nearly all actives have a fitted effect of over 60% in size
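KB-3-1 parental drug-naive adenocarcinoma cells in DMEM/10% FBS, incubated 72 h at 37 C with pin-transferred compounds across a concentration series. Viability by CellTiter-Glo luminescence; concentration-response curves fitted after normalization.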
SW480 rerep: A quantitative high throughput screen for small molecules that induce DNA re-replication in SW480 colon adenocarcinoma cells; SW480 DNA re-replication, Hoechst DNA content imaging, 48 h; Potency, µM (top dose mostly 46.1 µM), for the others: top-dose re-replication activation, usual class: activators; 340,000 tested, 1.8% active; also: % of control where 0% means no effect; nearly all actives have a fitted effect of over 55% in size
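Per well, 250 cells were exposed to pinned compound for 48 hr. Nuclear DNA was visualised with Hoechst (40 min, 37 C) and total object intensity recorded by fluorescence scanning.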
PINK1 modulator: A Quantitative High throughput Screen to Identify Chemical Modulators of PINK1 Expression. PINK1 immunofluorescence, high-content cytometry, 24 h. Potency, µM (titrated, usually from 76.6 µM), without a hit: at the top dose activation (PINK1 increase), most hits filed as activators. 410,000 tested, 0.2% active; active = well fitted activation curve with a large enough effect; inconclusive = small, poorly fitted or top-dose-only effect; cell line not stated here; also: % of control where 0% means no effect; nearly all actives have a fitted effect of over 65% in size
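Readout is PINK1 immunofluorescence, quantified alongside mitochondrial, cell and nuclear markers by laser-scanning microplate cytometry. Cells from a stable line were exposed to compound titrations (5 concentrations) for 24 hours, with CCCP controls.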
MCF10A rereplic: A quantitative high throughput screen for small molecules that induce DNA re-replication in MCF 10a normal breast cells; AID 624296, 2012; Potency, µM (doses to about 46.1 µM), inactives show at the highest dose activity, positive = re-replication, most hits filed as activators; MCF 10A DNA re-replication, Hoechst nuclear intensity, 48 h; 350,000 tested, 2.9% active; also: % of control where 0% means no effect; nearly all actives have a fitted effect of over 50% in size
KB-V1 MDR tox: qHTS assay for MDR1-selective chemotherapeutics: Primary screen using the drug-selected MDR subline cells KB-V1. KB-V1 MDR cells viability, CellTiter-Glo, 72 h. Potency, µM (titrated, usually from 46.1 µM), hits mostly cytotoxic. 400,000 tested, 3.4% active. AID 1347076, 2019; also: % is scaled to controls: 0 for no effect and ±100 for the full control effect; nearly all actives have a fitted effect of over 60% in size
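KB-V1 MDR subline cells in DMEM (phenol-red free, 10% FBS) exposed to compounds in qHTS concentration series for 72 h at 37 degrees C. Viability read by CellTiter-Glo luminescence; concentration-effect curves fitted after normalization and correction.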
An asterisk follows results filed as active; i = inactive; ? = inconclusive; / = not tested or not shown; [ ] = remark or other dose. Unless noted, calls follow the shape of the dose curve; as a rule, active = well fitted curve in the direction sought with a large enough effect; inconclusive = small, poorly fitted or top-dose-only effect, or another doubt; inactive = no such curve, though single readings can be large; an effect the other way counts as inactive or inconclusive. Potency is read from the fitted curve at half-maximal effect.

SMILES	KB-3-1 cytotox	SW480 rerep	PINK1 modulator	MCF10A rereplic	KB-V1 MDR tox
CCC(O)CNC(=O)c1cnn(-c2nccc(-c3cc(C)sc3C)n2)c1C1CC1 (stereo not drawn)	/	/	4.8%	/	/
COc1cccc(-c2nnc3n2N=C(c2cc(OC)ccc2OC)CS3)c1	i	-2.9%	-1.3%	?	i
CCC/C(O)=C1\C(=O)CC(c2ccccc2)CC1=NCCc1c(C)[nH]c2ccccc12 (stereo not drawn)	i	3.1%	1.1%	2.2%	i
CCCCCc1ccc(-c2ccc(OC)cc2)nc1	i	1.1%	-2.7%	9.5%	i
COc1cc(OC)c(/C=C/c2nc3ccccc3o2)c(OC)c1	?	/	0.1%	/	i
CCOc1ccc(CNS(=O)(=O)c2ccc(-c3coc(C)n3)cc2)cc1OC	?	/	-1.0%	/	23.1µM*
O=C(c1ccco1)N1CCN(C(c2ccc(Cl)cc2)c2nnnn2Cc2ccccc2)CC1 (stereo not drawn)	?	-2.5%	0.2%	13.8%	16.4µM*
Cc1ccc(CNC(C)c2ccccc2)s1 (stereo not drawn)	i	/	-0.1%	/	i
Cc1cc(C)c(Cc2c(C)nc3c(C(=O)NCc4ccco4)cnn3c2C)c(C)c1	20.6µM*	-3.0%	4.5%	?	2.91µM*
NS(=O)(=O)c1ccc(CCNC(=O)CSc2nc3ccccc3c(=O)n2CCN2CCOCC2)cc1	i	-2.0%	-1.0%	4.3%	i
Cn1c(=O)c2c(nc(SCc3nc(N)nc(N4CCCCC4)n3)n2C)n(C)c1=O	?	27.5%	-2.7%	-44.6%	14.6µM*
Cc1ccc(Nc2nc3ccccc3n3nnnc23)cc1	i	-126.2%	12.1%	?	i
CSc1ncc(C(=O)Nc2ccc(Br)cn2)c(C)n1	?	?	2.3%	?	i
O=C1CCC(=O)c2ccc3c4c(ccc1c24)CC3	i	-2.5%	-0.6%	?	i
Cc1ccc(S(=O)(=O)c2nc(S(=O)(=O)c3ccccc3)sc2N2CCN(C)CC2)cc1	?	35.8%	-2.1%	23.1µM*	?
C#CCN(C1CCCC1)S(=O)(=O)C=C	?	/	/	/	i
Cc1cc(N(C)C)ccc1/C=C/c1ccnc2ccccc12	?	/	2.0%	/	?
CC(=O)N1CCN(CC(=O)Nc2ccccc2Sc2ccc(Cl)cc2)CC1	?	1.6%	1.3%	8.9%	5.8µM*
COc1ccccc1CNC(=O)C1CCN(c2nc3ccc(Cl)cc3[nH]2)CC1	i	/	-0.3%	/	i
Cc1cc(C)cc(OCCn2c(C3CC(=O)N(c4ccccc4Cl)C3)nc3ccccc32)c1 (stereo not drawn)	/	/	3.2%	/	/
Nc1c(C(=O)NC2CC2)c2nc3ccccc3nc2n1-c1ccc2c(c1)OCO2	i	?	8.8%	2.91µM*	i
CC1CCCCC12NC(=O)N(CC(=O)N1CCN(S(=O)(=O)c3ccc(Cl)s3)CC1)C2=O (stereo not drawn)	i	/	0.8%	/	i
CCN(CC)C(=O)CNC(=S)N(CCCN1CCOCC1)Cc1cccs1	i	-153.8%	-2.0%	17.2%	7.31µM*
N#Cc1ccccc1NC(=O)COC(=O)/C=C/c1cn(-c2ccccc2)nc1-c1ccc(Cl)cc1	23.1µM*	0.7%	6.8%	-5.0%	i
CCOC(=O)C1CCN(C(=O)C2CCN(S(=O)(=O)c3cc(Cl)ccc3Cl)CC2)CC1	i	-2.6%	2.2%[38.3 µM]	-2.4%	23.1µM*
CCOC(=O)C1=C(COC(=O)[C@@H]2CCCN2S(=O)(=O)c2ccc(C)cc2)NC(=O)NC1C (stereo partly drawn)	/	-0.1%	0.8%	-3.5%	/
